From PubChem BioAssay (EPA / NIEHS) come the findings set out here.

Structures are written as SMILES. Records with an inconclusive call do not appear. Active and inactive are the calls of the source. The calls were made as follows: active = hit-call score of the fitted dose curve at least 0.9, where 1 is the maximum; inconclusive = response in the unintended direction; inactive = score below 0.9.

The assay in a line: TOX21_PR_LUC_Followup_Agonist_viability: Viability Assessment in the Tox21 HEK293 Progesterone Receptor (PR) Agonism Luciferase Follow-Up Assay (AID 2283941).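 Also: loss of signal means cytotoxicity so actives lower viability.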 In outline:
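Cells were kept 5 days in charcoal-stripped serum medium before plating HEK293-PR-A-luc at 3,000 cells/well. After 5 h they received DMSO-dissolved compound and incubated 16 h at 37C. Viability was taken from CellTiter-Glo ATP luminescence.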
For the compound `CCC(=O)Oc1ccc(/C(CC)=C(\CC)c2ccc(OC(=O)CC)cc2)cc1`, the call was inactive.
On the same count and under the same terms, then `Nc1ccc(-c2ccc(F)cc2)cc1`, with “inactive”; and `CC(C)(c1cc(Br)c(OCCO)c(Br)c1)c1cc(Br)c(OCCO)c(Br)c1`, with “inactive”.
Still for that read-out and setting: then `CC(=O)[C@H]1[C@H](C#N)C[C@H]2[C@@H]3CC=C4C[C@@H](O)CC[C@]4(C)[C@H]3CC[C@@]21C`, with “inactive”; and `CCOC(=O)c1ccccc1C(=C1C=C(Br)C(=O)C(Br)=C1)c1cc(Br)c(O)c(Br)c1`, with “inactive”.
On to `C#CC1(O)CC[C@H]2[C@@H]3CCC4=CCCC[C@@H]4[C@H]3CC[C@@]21C` (some centres undefined), for which the AC50 was 72.7 µM (active).
For `C[C@]12C=CC(=O)C=C1CC[C@@H]1[C@@H]2[C@@H](O)C[C@@]2(C)[C@H]1CC[C@]2(O)C(=O)CO`, the result was inactive.
Still for that read-out and setting: then `COc1ccc(C(Cl)=C(c2ccc(OC)cc2)c2ccc(OC)cc2)cc1`, with “inactive”.
As to `Cc1ccc(C(C)c2ccc(C)c(C)c2)cc1C`, the outcome was inactive.

One may read the AC50 as the concentration at which the activity in the assay is half-maximal.
